Source: PubChem (National Center for Advancing Translational Sciences (NCATS))
LMNA splice mod: qHTS Assay for Modulators of Lamin A Splicing; HeLa LMNA splicing GFP/RFP minigene ratio, 48 h; Potency, µM (highest dose often 46.1 µM), inactives show at the highest dose ratio change, negative = inhibition, usual class: inhibitors; hit rate 0.01% among 200,000; active means well fitted inhibition curve with a large enough effect in the signal ratio, with a control signal flat, not every such curve was filed as active; inconclusive means small, poorly fitted or top-dose-only effect, or effect the other way, or a change in a side signal; the % refers to the signal ratio; further: on the % scale 0 is the no-effect control and ±100 the full control effect
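Read-out is the ratio of GFP to DsRed2 object intensity, acquired by 488 nm laser-scanning cytometry on HeLa lamin A-EGFP minigene reporter cells. Compound incubation 48 hrs at 37 °C in Opti-MEM with 2% FBS; DMSO 0.5% final.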
HttQ103 aggreg: qHTS Multiplex Assay to Identify Dual Action Probes in a Cell Model of Huntington: Aggregate Formation (GFP). Potency, µM (doses to about 46.1 µM), for inactives: at the highest dose activity change, negative = inhibition, most hits filed as inhibitors. hit rate 1.1% among 220,000. AID 1688, 2009. PC12 HttQ103-GFP aggregates, Acumen cytometry, 40 h; further: on the % scale 0 is the no-effect control and ±100 the full control effect; nearly all actives have a fitted effect of over 60% in size
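PC12/HTTQ103-GFP, ecdysone-inducible; teb 100 nM; cpd qHTS titration; GFP aggregates read on laser cytometer, Ex 488/Em 500-530 nm.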
KinaseGlo FLuc: Counterscreen for Luciferase (Kinase-Glo TM) Inhibition. Luciferin 4-monooxygenase (Photuris pensylvanica), Q27757. hit rate 0.28% among 200,000. Kinase-Glo luciferase, ATP luminescence, 8 min. Potency, µM (highest dose often 38.3 µM), for inactives: top-dose activity change, negative = inhibition, actives largely listed as inhibitors; further: on the % scale 0 is the no-effect control and ±100 the full control effect; nearly all actives have a fitted effect of over 60% in size
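Substrate mix (final 50 mM imidazole pH 7.2, 50 mM KCl, 7 mM MgCl2, 10 uM ATP, 0.01% Tween 20, 0.05% BSA) plus pin-tool compound, then Kinase-Glo detection mix; 8 min ambient, luminescence read.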
HPGD inh: qHTS Assay for Inhibitors of HPGD (15-Hydroxyprostaglandin Dehydrogenase) | purified HPGD, NADH fluorescence kinetic, PGE2 substrate | Potency, µM, inactives show at the top dose activity change, negative = inhibition, actives largely listed as inhibitors | hit rate 4.3% among 150,000; active means well fitted inhibition curve with a large enough effect, not every such curve was filed as active; inconclusive means small, poorly fitted or top-dose-only effect, or another doubt; inactive means no such curve, though single readings can be large or run the other way; further: on the % scale 0 is the no-effect control and ±100 the full control effect
Target sequence (P15428 whole entry, looked up): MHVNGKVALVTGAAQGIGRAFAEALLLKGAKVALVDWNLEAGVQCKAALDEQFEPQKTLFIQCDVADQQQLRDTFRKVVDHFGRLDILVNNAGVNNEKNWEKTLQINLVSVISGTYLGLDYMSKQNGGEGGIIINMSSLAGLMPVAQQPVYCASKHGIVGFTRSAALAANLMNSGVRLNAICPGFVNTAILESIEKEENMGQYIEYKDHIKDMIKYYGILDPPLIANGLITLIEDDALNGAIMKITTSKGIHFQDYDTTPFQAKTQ
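NADH formation kinetics: reaction with 30 uM PGE2 and 1 mM NAD+ (final), 20 nM enzyme, Tris-HCl pH 8 with Tween 20, after 15 min compound preincubation at room temperature. Fluorescence change, last versus first of five reads.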
HTT cytoprotect: qHTS Multiplex Assay to Identify Dual Action Probes in a Cell Model of Huntington: Cytoprotection (ATP); Potency, µM (highest dose often 56.4 µM), inactives show cytoprotection (ATP increase), most hits filed as activators; AID 1471, 2008; hit rate 0.14% among 230,000; PC12 HTT-Q103 induced, cytoprotection, ATP luminescence, 40 h; further: % of control where 0% means no effect; nearly all actives have a fitted effect of over 45% in size
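Cells were plated at 1500 per well in phenol red-free DMEM with 5% equine and 5% calf serum. Tebufenozide (100 nM final) and compounds were added, then ATPlite reagent, and luminescence was read.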
ALDH1A1 block: qHTS Assay for Inhibitors of Aldehyde Dehydrogenase 1 (ALDH1A1) | Purified ALDH1A1, NADH fluorescence, propionaldehyde substrate | Potency, µM (doses to about 75.3 µM), without a hit: top-dose activity, negative = inhibition, usual class: inhibitors | hit rate 7.3% among 220,000 | AID 1030, 2008; active means well fitted inhibition curve with a large enough effect, not every such curve was filed as active; inconclusive means small, poorly fitted or top-dose-only effect, or another doubt; inactive means no such curve, though single readings can be large or run the other way;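 further: plate controls were no enzyme wells and a reference inhibitor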
Target sequence (P00352 whole entry, looked up): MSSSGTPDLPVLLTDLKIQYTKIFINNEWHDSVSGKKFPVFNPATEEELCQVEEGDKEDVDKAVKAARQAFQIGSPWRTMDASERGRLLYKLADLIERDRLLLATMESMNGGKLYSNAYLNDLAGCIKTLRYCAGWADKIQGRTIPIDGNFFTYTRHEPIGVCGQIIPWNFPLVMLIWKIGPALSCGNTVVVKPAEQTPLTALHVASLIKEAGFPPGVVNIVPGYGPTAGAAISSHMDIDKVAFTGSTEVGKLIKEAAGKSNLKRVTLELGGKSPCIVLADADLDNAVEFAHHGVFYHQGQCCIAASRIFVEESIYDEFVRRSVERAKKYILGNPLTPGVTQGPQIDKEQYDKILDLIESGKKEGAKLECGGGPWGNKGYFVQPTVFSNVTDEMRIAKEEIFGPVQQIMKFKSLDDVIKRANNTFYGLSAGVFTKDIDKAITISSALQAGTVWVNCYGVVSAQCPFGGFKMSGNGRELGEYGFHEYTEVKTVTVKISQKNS
The depositor's hits bear a star; [ ] = dose if it differs, or a comment. Most compounds without a hit are left out; they make up all but 9% or so of the library. Unless noted, the call rests on the fitted dose curve; in most records, active means well fitted curve in the direction sought with a large enough effect; inconclusive means small, poorly fitted or top-dose-only effect, or another doubt; inactive means no such curve, though single readings can be large; an effect the other way counts as inactive or inconclusive. Potency means the concentration at half of the fitted maximal effect.

How did COc1ccc(OC)c(-n2nnnc2SCC(=O)NCCc2ccccc2)c1 do in these assays?
LMNA splice mod: 1%; HttQ103 aggreg: -13%; KinaseGlo FLuc: -4%; HPGD inh: -24%; HTT cytoprotect: -15%; ALDH1A1 block: 1.3µM*

What do the screens show for `CCCN1C(=O)/C(=C/c2cc(C)n(C)c2C)SC1=Nc1ccc(OCC)cc1`?
LMNA splice mod: 0%; HttQ103 aggreg: 8%; KinaseGlo FLuc: -1%; HPGD inh: -11%; HTT cytoprotect: -23%; ALDH1A1 block: 3.2µM*

How did O=C(c1ccc(S(=O)(=O)c2ccc(F)cc2)c([N+](=O)[O-])c1)N1CCCCCC1 do in these assays?
LMNA splice mod: inconclusive; HttQ103 aggreg: inconclusive; KinaseGlo FLuc: -2%; HPGD inh: -14%; HTT cytoprotect: -3%[10 µM]; ALDH1A1 block: -3%

What do the screens show for `CCCNC(=O)c1cc(-c2ccc(Br)cc2)on1`?
LMNA splice mod: -2%; HttQ103 aggreg: 13%; KinaseGlo FLuc: -4%; HPGD inh: -26%; HTT cytoprotect: -5%; ALDH1A1 block: -13%

Results for Cc1nn(-c2ccccn2)c(C)c1Oc1ccccc1O ?
LMNA splice mod: 4%; HttQ103 aggreg: 8%; KinaseGlo FLuc: 4%; HPGD inh: 14µM*; HTT cytoprotect: -9%; ALDH1A1 block: -8%

Results for O=c1cc(-c2ccccc2)[nH]c2ccccc12 ?
LMNA splice mod: inconclusive; HttQ103 aggreg: 14%; KinaseGlo FLuc: 4%; HPGD inh: 13µM*; HTT cytoprotect: -107%; ALDH1A1 block: 2%

Results for O=C(NCc1ccc(F)cc1)C(=O)NCC(c1ccc2c(c1)OCO2)N1CCOCC1 (centres undefined) ?
LMNA splice mod: 2%[46 µM]

Results for O=C(NC1CCCCC1)C(=O)N(Cc1cccnc1)C(C(=O)NCc1ccco1)c1ccccc1 (centres undefined) ?
LMNA splice mod: 10%[9.22 µM]; HttQ103 aggreg: -14%; KinaseGlo FLuc: -3%; HTT cytoprotect: -9%; ALDH1A1 block: -11%

What do the screens show for `COc1ccc(OC)c(NC=C2C(=O)OC3(CCCCC3)OC2=O)c1`?
LMNA splice mod: -13%; HttQ103 aggreg: 0%; KinaseGlo FLuc: -1%; HPGD inh: inconclusive; HTT cytoprotect: 0%; ALDH1A1 block: 0.089µM*

Results for CCCOc1cc(C)c(S(=O)(=O)n2ccc(C)n2)cc1C ?
LMNA splice mod: inconclusive; HttQ103 aggreg: 13µM*; KinaseGlo FLuc: 10%; HPGD inh: -16%; HTT cytoprotect: -17%; ALDH1A1 block: -11%

What do the screens show for `O=C(NCc1cccnc1)c1cc(Sc2cccc(Cl)c2)nc2ccccc12`?
LMNA splice mod: inconclusive; HttQ103 aggreg: -5%; KinaseGlo FLuc: 0%; HPGD inh: -16%; HTT cytoprotect: 8%[10 µM]; ALDH1A1 block: 11µM*

How did O=C(Oc1ccc(C(=S)N2CCCCC2)cc1)c1ccccc1F do in these assays?
HttQ103 aggreg: inconclusive; KinaseGlo FLuc: -1%; HTT cytoprotect: -28%; ALDH1A1 block: 8.9µM*

Results for COc1ccccc1C1(CCN=Cc2ccc(N(C)C)cc2)CCOC(C)(C)C1 (centres undefined) ?
HttQ103 aggreg: 3%[9.22 µM]; HTT cytoprotect: -4%[10 µM]

What do the screens show for `CCN1CCN(C(=O)CSc2cc(=O)n(CC)c3ccccc23)CC1`?
LMNA splice mod: inconclusive; HttQ103 aggreg: inconclusive; KinaseGlo FLuc: -2%; HPGD inh: inconclusive; HTT cytoprotect: 0%; ALDH1A1 block: 6%

Results for COc1cccc(C(=O)N(Cc2ccc(N(C)C)cc2)C2CCS(=O)(=O)C2)c1 (centres undefined) ?
LMNA splice mod: 4%; HttQ103 aggreg: 3%; KinaseGlo FLuc: 0%; HPGD inh: -7%; HTT cytoprotect: -16%; ALDH1A1 block: 14µM*

What do the screens show for `Cc1ccc(NC(=O)CCC(=O)NNC(=O)c2cccc([N+](=O)[O-])c2)cc1C`?
LMNA splice mod: inconclusive; HttQ103 aggreg: -19%; KinaseGlo FLuc: 4%; HPGD inh: 1%; HTT cytoprotect: 11%[10 µM]; ALDH1A1 block: 7%

What do the screens show for `COc1ccc(NC(=S)N(CCc2c(C)[nH]c3ccccc23)Cc2cccnc2)cc1`?
LMNA splice mod: inconclusive; HttQ103 aggreg: -9%; KinaseGlo FLuc: -1%; HPGD inh: -13%; ALDH1A1 block: -5%

How did CC(=O)N1CCN(C(=S)c2ccc(N(C)C)cc2)CC1 do in these assays?
LMNA splice mod: inconclusive; HttQ103 aggreg: 5%; KinaseGlo FLuc: -2%; HPGD inh: 20µM*; HTT cytoprotect: -3%; ALDH1A1 block: 8.9µM*

What do the screens show for `CCn1cc(C2=NCC(C)O2)c2ccccc21` (centres undefined)?
LMNA splice mod: -1%; HttQ103 aggreg: -6%; KinaseGlo FLuc: 1%; HPGD inh: -23%; HTT cytoprotect: -24%; ALDH1A1 block: inconclusive

What do the screens show for `COc1ccccc1/C=N/n1c(C)nnc1-n1nc(C)cc1C`?
LMNA splice mod: -1%; HttQ103 aggreg: 9%; KinaseGlo FLuc: -4%; HPGD inh: -3%; HTT cytoprotect: 13%; ALDH1A1 block: 10%

What do the screens show for `CN(C1CCS(=O)(=O)C1)S(=O)(=O)c1ccccc1` (centres undefined)?
HttQ103 aggreg: -21%[9.22 µM]; KinaseGlo FLuc: 2%; HTT cytoprotect: -10%[10 µM]; ALDH1A1 block: -5%

How did COc1cc(OC)cc(-c2nnc(SCC(=O)N3CCCCC3)o2)c1 do in these assays?
LMNA splice mod: -14%; HttQ103 aggreg: 5%; KinaseGlo FLuc: -1%; HPGD inh: 25µM*; HTT cytoprotect: -11%; ALDH1A1 block: -14%

Results for COc1ccc(/C=N/NC(=O)c2cc(O)c(O)c(O)c2)cc1Cn1cc([N+](=O)[O-])cn1 ?
LMNA splice mod: -4%[46 µM]; HttQ103 aggreg: 10%; KinaseGlo FLuc: 0%; HTT cytoprotect: -52%; ALDH1A1 block: inconclusive

How did COc1ccc2cc(CN(CC3COCCO3)S(=O)(=O)c3c(C)cc(C)cc3C)c(=O)[nH]c2c1 (centres undefined) do in these assays?
LMNA splice mod: 1%; HttQ103 aggreg: 26%; KinaseGlo FLuc: -2%; HPGD inh: -24%; HTT cytoprotect: -3%; ALDH1A1 block: -3%

How did CCCC(C)c1nnc(NC(=O)CS(=O)(=O)Cc2ccccc2)s1 (centres undefined) do in these assays?
LMNA splice mod: -3%; HttQ103 aggreg: 0%; KinaseGlo FLuc: -3%; HPGD inh: 13µM*; HTT cytoprotect: 1%; ALDH1A1 block: 25µM*

Results for Cc1ccc2occ(CN3CCN(Cc4ccccc4)CC3)c(=O)c2c1 ?
LMNA splice mod: 2%[0.0737 µM]; HttQ103 aggreg: 11%; KinaseGlo FLuc: 0%; HPGD inh: -7%; HTT cytoprotect: -6%; ALDH1A1 block: inconclusive
